# Results published in PubChem BioAssay AID2685 (National Center for Advancing Translational Sciences (NCATS), 2010).
# Among all 320,000 compounds or so, about 2,100 (0.66%) were called active. Another 53% or so got no clear call; they are omitted. Calls come from the whole dose curve; as a rule, active = well fitted inhibition curve with a large enough effect in the signal ratio, with a control signal flat (not every such curve was filed as active); inconclusive = small, poorly fitted or top-dose-only effect, or effect the other way, or a change in a side signal; inactive = flat fitted curve, though single readings scatter; the % refers to the signal ratio. The sample as a whole holds a higher share of actives than the screen did.
# Assay: qHTS Assay for Lipid Storage Modulators in Drosophila S3 Cells;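 for cell number change: cells counted by Cell Tracker Red CMTPX staining in the red channel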; for lipid storage change, negative = inhibition: % is set by controls: 0 for no effect and ±100 for the full control effect
# Details: BODIPY lipid droplet fluorescence, 18-24 h, cells fed with added oleic acid; cell number change: measured here: cell count max response; series mostly up to 46.1 µM
# Outline: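 Laser-scanning cytometry quantifies lipid droplet accumulation (500–530 nm total intensity; droplet/cell object ratio) in oleic acid-fed (400 uM added) Drosophila S3 cells treated with a concentration series. 20 uM Triacsin C defined 100% inhibition.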
# Potency is the fitted concentration of half-maximal effect.
Structure (SMILES),Potency,cell number change [%],"lipid storage change, negative = inhibition"
CCOC(=O)c1cccc(NC(=O)c2ccc(NC(=O)C3CCCO3)cc2)c1 (configuration not stated),14.6 µM (active),-4.84,–
O=C(CC(=O)Nc1ccccn1)Nc1ccccn1,inactive,4.61,–
COc1ccc(NC(=O)c2cccc(N3C(=O)C4C5C=CC(C5)C4C3=O)c2)c(OC)c1 (configuration not stated),inactive,-15.9,–
O=C(Nc1ccccc1)Nc1n[nH]c2nnc(-c3ccccc3)c(-c3ccccc3)c12,inactive,9.52,–
COc1cc(C)nc(NCc2ccccc2)n1,inactive,–,–
CCCc1cc(=O)oc2cc(OCC(=O)N3C[C@H]4C[C@@H](C3)c3cccc(=O)n3C4)c(Cl)cc12,inactive,3.02,–
Cc1cccn2c(=O)c3cc(C(=O)NCCC4=CCCCC4)n(C)c3nc12,18.4 µM (active),-17.7,–
COc1ccc(Br)cc1CN(C)C(=O)c1ccc2c(c1)NC(=O)C(C)S2 (configuration not stated),inactive,–,–
C[C@H](NC(=O)CCn1nnc2ccccc2c1=O)C(=O)O,inactive,-17.6,–
Nc1oc2ccccc2c(=O)c1-c1ccc2c(c1)OCO2,inactive,5.77,–
CCCn1c(=O)c2sccc2n2c(CCCC(=O)NC3CCN(Cc4ccccc4)CC3)nnc12,inactive,6.65,–
Cc1nc2ccccn2c1C(=O)c1ccccc1,inactive,15.8,–
Cc1cc2occ(CC(=O)NCc3cccs3)c2cc1C(C)C,1.46 µM (active),-2.8,–
O=C(O)c1ccc(/C=N/Nc2ncc(C(F)(F)F)cc2Cl)cc1,inactive,0.452,–
COc1ccc(CC(=O)Nc2ccc(-c3noc(-c4ccc(Cl)cc4)n3)cc2)cc1,inactive,-6.7,–
Cn1c(C(=O)NCC2CCCO2)cc2oc3ccccc3c21 (configuration not stated),0.58 µM (active),-14.1,–
Cc1nn(-c2ccccc2)c(Cl)c1C(=O)N1CCN(c2ncnc3c2cnn3-c2ccccc2)CC1,7.31 µM (active),-25.9,–
CCN(CC(=O)Nc1ccccc1C(F)(F)F)C(=O)c1ccc(=O)n(Cc2ccccc2)n1,inactive,22.5,–
COc1cc(CN2CCSCC2)cc(OC)c1OC,inactive,-0.391,–
CC1CN(C(=O)c2cc3c(=O)n4ccccc4nc3n2C)CC(C)O1 (configuration not stated),inactive,15.1,–
Cc1nc(-c2ccc(S(=O)(=O)N3CCOCC3)cc2)cs1,inactive,–,–
CCC1CN(C(=O)N2CCC(C(=O)NCc3ccc(OC)cc3OC)CC2)c2ccccc2O1 (configuration not stated),inactive,4.13,–
CCOC(=O)c1sc2nc(CSc3nc4ccccc4n3CC)[nH]c(=O)c2c1C,inactive,-16.4,–

Structure (SMILES),Potency,cell number change [%],"lipid storage change, negative = inhibition"
CC(=Nc1ccc(Br)cc1)c1sc2ccccc2c1O,inactive,–,–
FC(F)(F)c1ccccc1-n1c(CN2CCCCC2)n[nH]c1=S,inactive,-9.97,–
N#Cc1ccsc1NC(=O)CSc1nnc(-c2ccccc2)o1,inactive,20.1,–
O=C(COC(=O)c1ccccn1)Nc1cccc(Cl)c1Cl,inactive,-0.814,–
COc1ccccc1C1=Nn2c(COc3ccccc3)nnc2SC1,inactive,23.6,–
CCCn1c(NC(=O)c2ccco2)nc2ccccc21,inactive,-15.8,–
COCC(C)NC(=O)COc1ccc(Cl)cc1Cl (configuration not stated),inactive,14.4,–
CCN=C1SC(C(=O)Nc2cccc(C)c2)CC(=O)N1CC (configuration not stated),inactive,-13.5,–
CSc1ccc(-c2nc(CSCC(=O)NCCCN3CCOCC3)c(C)o2)cc1,inactive,-0.666,–
CN(CC(=O)Nc1c(Cl)cccc1Cl)C(=O)c1ccncc1,inactive,22.3,–
CCOC(=O)COc1ccc(S(=O)(=O)N2CCN(C(=O)OCC)CC2)cc1,inactive,-5.47,–
O=C(Nc1ccc(OC(F)F)cc1)c1ncc(Cl)c(Cl)c1Cl,inactive,21.1,–
COc1cc(/C=N/NC(=O)c2ccc(CN3C(=O)c4cccc5cccc3c45)cc2)cc(OC)c1O,3.26 µM (active),-19.2,–
Cc1ccc(-c2ccc(CCC(=O)O)n2Cc2ccco2)cc1,inactive,19.5,–
CC(=O)N(Cc1ccco1)C1(C(=O)NC2CCCC2)CCCCC1,14.6 µM (active),3.24,–
O=C(O)CSc1nnc(-c2ccc(Cl)cc2Cl)n1-c1ccccc1,inactive,9.07,–
Fc1ccc(COc2ccc(-c3nnco3)cc2)c(Cl)c1,inactive,3.42,–
CCOC(=O)c1cc(CC)sc1NC(=O)CN1CCN(C(=O)C2CCCO2)CC1 (configuration not stated),inactive,-6.11,–
CCN(CC(=O)Nc1ccc(OC)cc1)C(=O)CCS(=O)(=O)c1ccc(C)cc1,inactive,4.09,–
COc1ccc(CN(C)S(=O)(=O)c2nnc(NC(=O)c3ccccc3OC)s2)cc1OC,inactive,-3.88,–
CC(Cl)C(=O)Nc1cc(C(F)(F)F)ccc1N1CCOCC1 (configuration not stated),inactive,-4.52,–
COc1cccc(/C(C)=N/NC(=O)c2cc(-c3cccnc3)nc3ccccc23)c1,inactive,11.2,–
COc1ccc(C(=O)NN)cc1,inactive,15,–

Structure (SMILES),Potency,cell number change [%],"lipid storage change, negative = inhibition"
COC(=O)c1c(NC(=O)c2cccnc2Cl)sc(C(=O)N(C)C)c1C,inactive,7.02,–
COc1ccc(OC)c(NC(=O)CN2C(=O)C(=O)N(Cc3ccccc3)C2=O)c1,2.31 µM (active),-12.4,–
NC(=O)Cn1cc(C(=O)C(=O)N2CCOCC2)c2ccccc21,inactive,-8.62,–
O=C1CC2(CCN(C(=O)c3ccc(Br)cc3)CC2)Oc2ccccc21,inactive,-15.2,–
O=C(O)c1ccc(NC2=C(N3CCOCC3)C(=O)c3ccccc3C2=O)cc1,inactive,-2.96,–
CCOc1ccc(CNc2ccc(N3CCN(Cc4ccccc4)CC3)cc2)cc1,2.31 µM (active),–,–
O=C(COc1ccc(/C=N/NC(=O)c2ccccc2O)cc1)Nc1ccccc1,–,-17.8,9.4% [at 9.22 µM] (inactive)
COc1ccc(OC)c(NC(=O)CSc2ncccc2C(=O)O)c1,inactive,–,–
Cc1cc(OC(C)C(=O)NCC(O)c2ccccc2)c2c(C)cc(=O)oc2c1 (configuration not stated),inactive,6.57,–
CCC(C)[C@@H](C(=O)N1CCNCC1)n1cc(CCCN=C(N)N)nn1 (some centres not stated),inactive,-4.28,–
CCOC(=O)c1ccc(NC(=O)c2nc[nH]c2C(=O)N[C@@H](CC(C)C)C(=O)OC(C)(C)C)cc1,inactive,-3.92,–
NC(=O)c1cc(-c2csc(-c3cccnc3)n2)ccc1O,25.9 µM (active),5,–
CC(=O)Nc1ccc(S(=O)(=O)N2CCN(CC3CC4C=CC3C4)CC2)cc1 (configuration not stated),inactive,5.59,–
O=C(Nc1ccccc1N1CCN(C(=O)c2ccccc2)CC1)c1ccc([N+](=O)[O-])o1,8.2 µM (active),11.7,–
CC(C)c1ccc(NC2CCCN(C(=O)c3ccccc3-c3ncc[nH]3)C2)cc1 (configuration not stated),inactive,-18.8,–
CCOC(=O)c1c(NC(=O)C2CC2)sc2c1CC(C)(C)OC2,inactive,0.857,–
O=C(OCC(=O)N1CCOCC1)c1c(Cl)ccc(Cl)c1Cl,inactive,–,–
CCC(C)NC(=O)c1c(N)n(/N=C/c2ccccn2)c2nc3ccccc3nc12 (configuration not stated),inactive,8.8,–
CCOc1ccc(S(=O)(=O)NCc2csc(C)n2)cc1,inactive,–,–
CCCCN(C(=O)C1CC(=O)N(c2ccc(C)cc2)C1)c1c(N)n(CCC)c(=O)[nH]c1=O (configuration not stated),20.6 µM (active),-1.39,–
Cc1ccc(N(CC(=O)NC2CCCCC2C)S(=O)(=O)c2c(C)nn(C)c2C)cc1 (configuration not stated),25.9 µM (active),-1.91,–
CCn1cc([N+](=O)[O-])c(C(=O)N2CCCCCC2)n1,inactive,11.5,–
Cn1c(=O)oc2cc(S(=O)(=O)Nc3ccccc3)ccc21,–,-3.03,-3.68% [at 9.22 µM] (inactive)

Structure (SMILES),Potency,cell number change [%],"lipid storage change, negative = inhibition"
C=CCn1cccc(C(=O)Nc2ccc(SC)cc2)c1=O,4.11 µM (active),16.6,–
Cc1noc(C)c1S(=O)(=O)N(CC(=O)O)c1ccc2c(c1)OCO2,inactive,–,–
O=C(Cn1cnc([N+](=O)[O-])n1)NCCO,inactive,0.588,–
O=C1/C(=C/c2ccco2)CCC1C1CCCC1 (configuration not stated),inactive,-18.8,–
COc1ccc(/C=N/NC2=NCCCCC2)cc1,inactive,–,–
CNc1c(NS(=O)(=O)c2ccc(OC)c(Cl)c2)c(=O)oc2ccccc12,16.4 µM (active),-27.3,–
COc1nn(CC(=O)N2N=C(C)CC2(O)C(F)(F)F)cc1[N+](=O)[O-] (configuration not stated),inactive,11.8,–
CCCCC(=O)NC1(C(F)(F)F)C(=O)Nc2c1c(=O)n(C)c(=O)n2C (configuration not stated),18.4 µM (active),-5.38,–
Cc1ccc(NC(=O)c2ccco2)c(NC(=O)c2ccccc2)c1,inactive,11.5,–
C/C(=N\Nc1nccnc1Cl)c1ccc([N+](=O)[O-])cc1,inactive,-11.4,–
Cn1cnc2cc(OC(=O)c3ccccc3)ccc21,inactive,19.2,–
COc1ccc(-c2cc(=O)oc3cc(OCc4nn[nH]n4)ccc23)cc1,inactive,14.9,–
COc1ccc(CC(=O)N(C)Cc2ccc(Cl)cc2)cc1S(=O)(=O)N1CCOCC1,inactive,–,–
O=C(CS(=O)(=O)c1ccccc1)N1CCCCC1,inactive,17.3,–
CC1CCN(C(=O)CCNS(=O)(=O)c2ccccc2)CC1,inactive,9.54,–
COc1ccc(C2CC(c3ccccc3)=NN2C(=O)COC(=O)CNC(=O)c2ccccc2)cc1 (configuration not stated),14.6 µM (active),17,–
COc1cccc(CN2CCSCC2)c1,inactive,8.55,–
CCO[C@H]1OC(C(=O)N2CCCCCCC2)=C[C@@H](c2ccccc2)[C@@H]1CCCO,inactive,-2.78,–
CCCCc1c(O)nc(SCC(=O)Nc2cccc3ccccc23)n(-c2ccccc2OC)c1=O,20.6 µM (active),14.5,–
Cc1ccc(OCCOCCn2ccnc2)c(Br)c1,inactive,-17,–
CC(=O)N(C)c1ccc(NC(=O)c2ccc([N+](=O)[O-])cc2Cl)cc1,inactive,1.5,–
CNC(=O)NC(=O)COc1ccc2oc3c(c2c1)CCCC3,0.58 µM (active),18.9,–
CC(=O)NCC(=O)NC1CCCc2c1cnn2-c1ccc(C(C)(C)C)cc1 (configuration not stated),inactive,–,–
